# Target: T1, Transcription intermediary factor 1-alpha (Homo sapiens) (UniProt O15164)
# T1 sequence (whole entry): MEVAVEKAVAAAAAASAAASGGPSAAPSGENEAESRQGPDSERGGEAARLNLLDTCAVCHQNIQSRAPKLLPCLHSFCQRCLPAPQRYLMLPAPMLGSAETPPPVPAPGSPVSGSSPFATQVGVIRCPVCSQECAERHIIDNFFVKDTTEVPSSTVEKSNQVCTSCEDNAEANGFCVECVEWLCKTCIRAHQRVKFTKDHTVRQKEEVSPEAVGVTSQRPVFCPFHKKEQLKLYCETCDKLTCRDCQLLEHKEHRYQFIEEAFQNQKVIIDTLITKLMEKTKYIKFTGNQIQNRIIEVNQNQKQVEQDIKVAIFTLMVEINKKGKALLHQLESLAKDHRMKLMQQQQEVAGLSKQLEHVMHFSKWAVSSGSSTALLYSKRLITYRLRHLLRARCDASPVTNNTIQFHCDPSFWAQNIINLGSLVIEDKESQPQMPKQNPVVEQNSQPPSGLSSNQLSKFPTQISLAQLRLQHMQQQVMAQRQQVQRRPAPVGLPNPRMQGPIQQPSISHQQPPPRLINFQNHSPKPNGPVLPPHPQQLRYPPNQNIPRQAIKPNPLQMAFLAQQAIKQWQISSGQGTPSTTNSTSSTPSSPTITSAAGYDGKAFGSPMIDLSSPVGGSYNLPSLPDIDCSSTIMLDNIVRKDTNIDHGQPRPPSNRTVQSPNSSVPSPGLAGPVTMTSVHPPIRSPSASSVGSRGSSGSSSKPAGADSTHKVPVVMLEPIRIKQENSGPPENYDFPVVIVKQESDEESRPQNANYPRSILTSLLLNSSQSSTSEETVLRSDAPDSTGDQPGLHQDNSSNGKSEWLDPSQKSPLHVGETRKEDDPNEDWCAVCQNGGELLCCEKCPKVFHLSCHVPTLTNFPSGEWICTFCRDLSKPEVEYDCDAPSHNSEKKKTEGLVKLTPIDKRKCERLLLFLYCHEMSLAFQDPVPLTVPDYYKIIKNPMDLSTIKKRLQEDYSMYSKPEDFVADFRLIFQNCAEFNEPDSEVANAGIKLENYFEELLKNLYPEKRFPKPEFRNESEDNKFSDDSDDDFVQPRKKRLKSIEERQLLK
# Conditions: Compound concentration 10.0 uM, Protein concentration 2.0 uM
smiles,measurement,value
COc1ccccc1S(=O)(=O)Nc1ccc2c(c1)CN(C)C(=O)N2,ΔTm,0.62 °C
